Screening data (PubChem BioAssay)
Only a selection was taken, and hits are over-represented in it overall.
KDM5B inh: inhibitors of human KDM5B histone demethylase; AID 1347165; hit rate 2.6% among 220,000; KDM5B demethylase, FDH-coupled NADH fluorescence (FDH is formaldehyde dehydrogenase); Potency, µM (highest dose often 57.7 µM), hits mostly inhibitors; active means well fitted inhibition curve with a large enough effect; further: 0% is about no effect; nearly all actives have a fitted effect of over 70% in size
Target sequence (Q9UGL1 whole entry, looked up): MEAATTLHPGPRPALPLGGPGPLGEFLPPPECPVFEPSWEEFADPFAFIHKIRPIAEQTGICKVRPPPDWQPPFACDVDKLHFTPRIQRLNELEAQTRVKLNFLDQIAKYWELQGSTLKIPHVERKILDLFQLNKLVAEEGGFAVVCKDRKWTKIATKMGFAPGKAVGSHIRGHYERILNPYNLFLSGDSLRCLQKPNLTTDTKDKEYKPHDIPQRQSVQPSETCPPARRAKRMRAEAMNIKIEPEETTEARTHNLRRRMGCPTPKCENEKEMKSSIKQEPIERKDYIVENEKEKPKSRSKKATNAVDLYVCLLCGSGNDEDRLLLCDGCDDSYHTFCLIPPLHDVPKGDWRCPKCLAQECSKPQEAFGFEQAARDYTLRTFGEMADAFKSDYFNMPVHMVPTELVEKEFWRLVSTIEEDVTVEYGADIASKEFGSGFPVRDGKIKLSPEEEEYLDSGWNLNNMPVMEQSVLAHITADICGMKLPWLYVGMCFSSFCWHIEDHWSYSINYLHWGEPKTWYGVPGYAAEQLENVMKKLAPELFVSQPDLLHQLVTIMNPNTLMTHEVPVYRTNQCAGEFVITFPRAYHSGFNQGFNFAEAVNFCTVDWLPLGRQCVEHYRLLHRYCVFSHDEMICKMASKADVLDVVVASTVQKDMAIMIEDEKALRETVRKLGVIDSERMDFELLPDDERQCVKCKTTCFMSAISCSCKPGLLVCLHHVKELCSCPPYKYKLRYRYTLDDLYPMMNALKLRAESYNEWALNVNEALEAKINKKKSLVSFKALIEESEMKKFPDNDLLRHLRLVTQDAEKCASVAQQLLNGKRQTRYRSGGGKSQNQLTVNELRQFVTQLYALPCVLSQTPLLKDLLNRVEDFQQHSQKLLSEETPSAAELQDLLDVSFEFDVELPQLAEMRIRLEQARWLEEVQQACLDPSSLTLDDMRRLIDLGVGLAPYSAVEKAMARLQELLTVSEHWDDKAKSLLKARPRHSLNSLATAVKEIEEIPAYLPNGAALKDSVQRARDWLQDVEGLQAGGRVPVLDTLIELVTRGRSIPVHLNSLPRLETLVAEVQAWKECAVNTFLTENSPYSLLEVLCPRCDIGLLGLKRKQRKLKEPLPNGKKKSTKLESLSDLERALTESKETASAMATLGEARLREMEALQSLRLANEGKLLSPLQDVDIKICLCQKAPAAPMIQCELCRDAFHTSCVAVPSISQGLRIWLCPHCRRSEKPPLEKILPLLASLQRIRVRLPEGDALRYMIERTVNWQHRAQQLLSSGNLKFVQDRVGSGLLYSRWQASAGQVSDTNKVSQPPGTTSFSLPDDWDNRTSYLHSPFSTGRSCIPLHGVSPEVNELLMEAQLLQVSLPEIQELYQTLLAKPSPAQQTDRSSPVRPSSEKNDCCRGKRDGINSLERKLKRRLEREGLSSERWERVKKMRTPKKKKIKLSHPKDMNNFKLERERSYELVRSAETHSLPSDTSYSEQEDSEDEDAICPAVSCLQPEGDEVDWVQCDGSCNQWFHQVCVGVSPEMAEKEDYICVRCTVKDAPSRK
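Here, H3K4me3 peptide (12.5 µM in substrate mix) is demethylated by KDM5BΔAP, 200 nM final, after 10 min compound exposure. Formaldehyde product is coupled through FDH (0.25 U/mL in mix) to NADH fluorescence; 30-min ΔRFU feeds dose-response curves.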
An asterisk follows results filed as active; i = inactive. Potency means the concentration at half of the fitted maximal effect.

SMILES | KDM5B inh
Cc1ccc(C(=O)N2CC(C(=O)NC3CCCCC3)C3(CCOCC3)C2)cc1 (configuration not stated) | i
CC(C)c1nn2c(=O)cc(CSc3n[nH]c(-c4ccccc4F)n3)nc2s1 | i
NC(=O)CN1CCC(C(=O)N2C[C@@H](C(=O)O)[C@H](c3ccccc3)C2)CC1 | i
Cc1noc2c(NC(C)C)cc(-c3cccs3)nc12 | i
CSCC(=O)N[C@H]1CCN2C(=O)c3cc(/C=C/c4ccccc4)ccc3NC(=O)[C@H]12 | 16µM*
COC(=O)C1=C(C)NC(=O)NC1c1cccc(Oc2ccc(Cl)cc2)c1 (configuration not stated) | i
Cc1ccc(CSc2nc3c(cnn3CCO)c(=O)[nH]2)cc1 | i
NS(=O)(=O)c1ccc(C(=O)N[C@H](c2cccs2)C2CC(O)C2)cc1 (some centres not stated) | i
CCC1CN(C(=O)N2CCC(C(=O)NCc3cccc(C)c3)CC2)c2cc(C)ccc2O1 (configuration not stated) | i
CCC(C)Cn1c(CCNC(=O)c2ccco2)nc2ccccc21 (configuration not stated) | i
CC(=O)Nc1cccc(-c2ncc3c(n2)OCCN(CC2CC2)C3=O)c1 | 32µM*
c1ccc(C2=Nc3ccccc3N=C(c3ccccc3)c3ccccc32)cc1 | i
CCC(=O)N1CCC(c2ncc(C)n2Cc2ccccc2)C1 (configuration not stated) | i
CN1CCCC(CN(C)C(=O)c2cc(-c3cnn(CCO)c3)nc3ccccc23)C1 (configuration not stated) | 32µM*
CCn1ccc2cc(S(=O)(=O)N3CCC(C(=O)NCCN4CCCCC4)CC3)ccc21 | i
O=C(NCc1nnc2cc(-c3nc(C4CC4)no3)ccn12)C1CCCCC1 | 28µM*
C1=C(c2nc(-c3cccc4[nH]ncc34)cc3c2ccn3Cc2cccnc2)CCOC1 | i
COc1ccc(-c2cc3c(nc2-c2ccccc2)nc(C(=O)NCCN(C)C)n3C)cn1 | i
COC(=O)[C@@H]1Cc2ncn(Cc3ccc(OC)cc3)c2CN1C(=O)C1CCCCC1 | i
COc1ccc(NC(=O)CSc2ccc3nnc(CCNC(=O)c4ccccc4)n3n2)cc1 | i
CC(C)CNC(=O)C1CCc2ncc(-c3ccsc3)n2C1 (configuration not stated) | i
CC(C)CNC(=O)Cc1ccc(-n2c(=O)c3ccccc3n(Cc3ccccc3F)c2=O)cc1 | i
CC(C)c1noc(-c2cccn3c(CNC(=O)c4cc(F)ccc4F)nnc23)n1 | 25µM*
COc1ccc(NC(=O)c2ccc(CN3C(=O)NC4(CCOCC4)C3=O)cc2)cc1 | i
Cc1cc(C)c(CNC(=O)c2cc(Nc3ccccc3)cc3ncn(C)c23)c(=O)[nH]1 | i
SMILES | KDM5B inh
COc1ccc(CN2CCC3OCCN(Cc4ccccc4)C(=O)C3C2)cn1 (configuration not stated) | i
CCc1noc(-c2ccn3c(CNC(=O)C4CCCC4)nnc3c2)n1 | i
COc1ccc(CNC(=O)CCn2ccn3nc4c(c3c2=O)CCCC4)c(OC)c1 | i
CCOc1ccc(NC(=O)c2cnc(SC)nc2C(F)(F)F)cc1 | i
O=C(NCc1ccc2c(c1)OCO2)c1nc(-c2cccnc2)c2cnccn12 | 28µM*
COc1ccccc1CNC(=O)CSc1nc2ccccc2nc1N1CCCC1 | i
CN1CCCN(C(=O)C2CCCC2)c2ccccc21 | i
Cc1ccc(C)c(CS(=O)(=O)Cc2noc(C(C)(C)C)n2)c1 | i
COc1cccc(-c2ncc3c(n2)OCCN(CC2CC2)C3=O)c1OC | i
O=C(C[C@@H]1O[C@H](CNS(=O)(=O)c2ccccc2)[C@@H](O)[C@H]1O)N1CCN(c2ccccc2)CC1 | i
O=C(O)C(Cl)C12CC3CC(C1)CC(C(Cl)C(=O)O)(C3)C2 (configuration not stated) | i
COc1cccc(-c2nc(-c3c(C)noc3C)cc3c2cc(C)n3C)c1OC | 35µM*
Cc1cc2cc(-c3c(C)noc3C)nc(Nc3ccccc3)c2o1 | 40µM*
Cc1ccc(-c2ccc3c(n2)CN(C)C(=O)CO3)cc1 | i
Cc1occc1C(=O)N[C@@H]1CN(c2ccncn2)C[C@H]1CN(C)C | i
CC(C)OC(=O)N1CCC(COc2ccc3c(cnn3CC[S+](C)(=O)[O-])c2)CC1 | i
CC1(C(=O)NC2CCOCC2)CCc2cnc(Nc3ccccc3)nc21 (configuration not stated) | i
O=C(COc1cc2oc(=O)cc(-c3ccccc3)c2cc1Cl)NCc1cccnc1 | i
O=C(COc1ccccc1)N[C@H]1CO[C@H]2[C@@H]1OC[C@@H]2Nc1nccc(-c2cccs2)n1 | 28µM*
Cc1ccc(NC(=O)C(C)C)c(Br)c1 | i
O=C(O)CCCNS(=O)(=O)c1ccc(Cl)c(Cl)c1 | i
COc1cccc(Oc2coc3cc(OC(=O)c4ccco4)ccc3c2=O)c1 | i
CCOC(=O)CC1COCCN1C(=O)c1cn(Cc2ccc(F)cc2Cl)nn1 (configuration not stated) | i
Cc1cc(C)cc(NC(=S)NCCC(C)C)c1 | i
NCc1cccc(-c2cc(C(F)(F)F)ccc2Cl)c1 | 89µM*
SMILES | KDM5B inh
COc1cc(CNC(=O)c2c(C)noc2-c2cc(OC)c(OC)c(OC)c2)cc(OC)c1 | 28µM*
CCOC(=O)C1(Cc2cccc(OC)c2)CCCN(C(=O)c2ccc(OC)o2)C1 (configuration not stated) | i
CCNc1cc(N2CCC(CCC(=O)N3CCOCC3)CC2)ncn1 | i
COc1ccc(F)cc1C(=O)C(=O)O | i
CCC(=O)C1=C(c2ccc(OC)cc2)N(C(=O)CC)n2cnnc2S1 | i
OCC1CN(Cc2cccnc2)CCC12CCN(Cc1cccc(O)c1)CC2 (configuration not stated) | i
NC(=O)C(NC(=O)NCC(F)(F)F)C(N)=O | i
Cc1ccc(C(=O)NCCn2ccn3nc(-c4ccc(F)cc4)cc3c2=O)s1 | i
N#Cc1ccccc1CNc1cccc(Cl)c1 | i
Cn1nnnc1C1CCCN(C(=O)c2ccccc2)C1 (configuration not stated) | i
NC(=O)C1CCN(c2cc(-c3noc([C@@H]4CCCN4Cc4ccc(F)c(F)c4)n3)ccn2)CC1 | 25µM*
CCCc1noc(-c2nc(-c3ccc(OC)c(OC)c3)no2)n1 | i
O=C1CC(c2noc(-c3ccco3)n2)CN1C1CCCCC1 (configuration not stated) | i
COc1ccc(C2(C(=O)N3CCC(c4n[nH]c(=O)n4-c4ccccc4)CC3)CC2)cc1 | i
Cc1ccc(S(=O)(=O)C(CNS(=O)(=O)c2ccc(Cl)cc2)c2cccnc2)cc1 (configuration not stated) | i
CN(C)C[C@@H]1CN(C)C[C@H]1NC(=O)c1nn(C)c2ccccc12 | 32µM*
O=C(c1cccc(F)c1)N1CCC2(CC1)N=C(c1ccc(Cl)cc1)NO2 | 20µM*
CN1CC(=O)N(c2ccccc2F)Cc2c(NCCCc3ccccc3)ncnc21 | i
Cc1ccc(C2c3[nH]c4ccccc4c3CCN2C(=O)CCC2CCCC2)cc1 (configuration not stated) | i
